Screening data (PubChem BioAssay)
Only some compounds are listed: those with a hit (about 7.9% of all), similar ones and a draw of the others.
HT1080-NT tox: kills 2HG-producing HT-1080-NT fibrosarcoma cells | HT-1080-NT fibrosarcoma viability, CellTiter-Glo ATP luminescence, 48 h | Potency, µM (series often up to 46.1 µM), without a hit: at the highest dose activity, negative = less viability, usual class: cytotoxic | 1.6% of 360,000 active | AID 686970;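 further: NT is the 2HG producing partner of a matched IDH1 knockdown line; 0% = DMSO-treated cells and -100% = media-only wells without cells; nearly all actives have a fitted effect of over 55% in size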
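HT-1080-NT fibrosarcoma cells (2HG-overproducing), 750 cells/well in RPMI with 5% FBS, dosed after 2 h and incubated 48 h at 37C. CellTiter-Glo luminescence normalized to DMSO and no-cell wells; concentration-response curves fitted and classed.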
KB-3-1 tox: kills parental KB-3-1 adenocarcinoma cells. Potency, µM (series often up to 46.1 µM), usual class: cytotoxic. KB-3-1 viability, CellTiter-Glo ATP luminescence, 72 h. 1.4% of 400,000 active; further: on the % scale 0 is the no-effect control and ±100 the full control effect; nearly all actives have a fitted effect of over 60% in size
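Viability of parental KB-3-1 cells, measured by CellTiter-Glo luminescence, followed a 72 h incubation at 37 °C with pinned compounds in phenol-red-free DMEM containing 10% FBS.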
HT1080 IDH1KD tx: HT-1080 IDH1 knockdown cell toxicity (counter line); HT-1080 IDH1 knockdown viability, ATP luminescence, 48 h; AID 686971; Potency, µM (titrated, usually from 46.1 µM), for inactives: top-dose activity, negative = toxicity, actives largely listed as cytotoxic; 2% of 360,000 active;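 further: 0% = DMSO wells and -100% = cell-free medium wells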
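Viability of IDH1-knockdown HT-1080 fibrosarcoma cells was assessed by CellTiter-Glo after 48 h at 37 °C with titrated compound; concentration-effect curves were classified by fit quality and response size.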
SW480 rereplic: induces DNA re-replication in SW480 colon adenocarcinoma cells; SW480 DNA re-replication, Hoechst DNA content imaging, 48 h; Potency, µM (titrated, usually from 46.1 µM), for the others: top-dose re-replication activation, usual class: activators; 1.8% of 340,000 active; AID 624297; further: % of control where 0% means no effect; nearly all actives have a fitted effect of over 55% in size
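Cells (250 per well) received 23 nL compound or DMSO by pin tool and were kept 48 hr at 37 C, 5% CO2. Nuclei were then stained with Hoechst for 40 min and scanned for DNA content.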
MCF10A rereplic: inducers of DNA re-replication in MCF 10A breast cells | MCF 10A DNA re-replication, Hoechst nuclear intensity, 48 h | Potency, µM (titrated, usually from 46.1 µM), for inactives: top-dose activity, positive = re-replication, actives largely listed as activators | 2.9% of 350,000 active; further: % of control where 0% means no effect; nearly all actives have a fitted effect of over 50% in size
KB-V1 cytotox: KB-V1 MDR subline cytotoxicity; KB-V1 MDR cells viability, CellTiter-Glo, 72 h; Potency, µM (highest dose often 46.1 µM), most hits filed as cytotoxic; 3.4% of 400,000 active; further: on the % scale 0 is the no-effect control and ±100 the full control effect; nearly all actives have a fitted effect of over 60% in size
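In this primary screen, KB-V1 cells overexpressing P-gp are incubated with library compounds (lowest to highest concentration) for 72 h at 37 degrees C before a luminescent ATP viability read.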
* marks the source's active call; other numbers are inactive results; i = inactive; ? = inconclusive; · = no result shown; [ ] = remark or other dose. The call rests on the fitted dose curve; in most records, active means well fitted curve in the direction sought with a large enough effect; inconclusive means small, poorly fitted or top-dose-only effect, or another doubt; inactive means no such curve, though single readings can be large; an effect the other way counts as inactive or inconclusive. Potency means the concentration at half of the fitted maximal effect.

SMILES | HT1080-NT tox | KB-3-1 tox | HT1080 IDH1KD tx | SW480 rereplic | MCF10A rereplic | KB-V1 cytotox
Cc1cc(NO)nc(-c2ccc(Br)cc2)n1 | 10µM* | i | -8% | 9% | 14% | i
O=C(COC(=O)CC1CCCC1)Nc1ccc(Br)cc1F | -2% | i | 10% | -18% | -18% | i
C=C(C)C(=O)Oc1ccc(N=Nc2ccc(C)cc2)ccc1=O | ? | i | 23µM* | ? | 16µM* | ?
CC(O)CN(CC(C)O)c1ccc2c(c1)Cc1cc([N+](=O)[O-])ccc1-2 (centres undefined) | -21% | i | ? | 8.2µM* | 12µM* | i
O=c1cc(O)c2sc(Nc3ccc(F)cc3)nc2[nH]1 | -8% | i | -23% | ? | 16µM* | i
CS(=O)(=O)c1ccc(C(=O)Nc2ccccc2N2CCOCC2)c(Cl)c1 | 4% | i | 10% | 20% | -2% | i
Cc1ccc2nc3c(c(Nc4cccc(O)c4)c2c1)CCC3 | 18µM* | ? | ? | -5% | ? | ?
NC(=O)C1CCN(S(=O)(=O)c2cc3c4c(c2)CCN4C(=O)CC3)CC1 | -1% | i | -2% | 0% | 0% | i
COc1ccc(NC2CCCN(Cc3cccc4cnccc34)C2)cc1 (centres undefined) | -4% | i | 1% | 10% | 6% | i
CC1Cc2ccccc2N1C(=O)CSc1nc2c(c(=O)n(C)c(=O)n2C)n1Cc1ccc(F)cc1 (centres undefined) | -4% | i | -6% | -4% | 0% | 1.8µM*
CC1CCCN(C(=O)c2cccc(S(=O)(=O)Nc3cc(C(F)(F)F)ccc3Cl)c2)C1 (centres undefined) | -3% | i | 21% | -101% | ? | 18µM*
NC(=O)/C=C/C(=O)Nc1ccc(Cl)cc1 | -2% | i | ? | 18% | 15µM* | i
CCOc1ccccc1NC(=O)Cn1cc(C(=O)c2cccc(OC)c2)c(=O)c2ccc(C)nc21 | · | i | · | · | · | i
CN(C)/C=C/C(=O)c1ccc(F)cc1 | -9% | i | 1% | -13% | 18µM* | i
O=C(COC(=O)c1ccccc1C(=O)c1ccccc1)Nc1cccc([N+](=O)[O-])c1 | 6% | i | 1% | 20% | 18% | ?
CCCCCCc1nc2ccccc2c(=O)n1NC(=O)c1c(O)c2c(n(CC(C)C)c1=O)CCCC2 | -13% | 21µM* | -30% | 17% | 22% | 18µM*
Cc1ccc(Cl)cc1-n1c(SCC(=O)NCCC2=CCCCC2)nc2n[nH]c(C)c2c1=N | ? | i | ? | 15% | ? | i
Cc1ncc(CO)c2c1Oc1nc(-c3ccccc3F)nc(SCC(=O)N(C)c3ccccc3)c1C2 | ? | i | 21µM* | -36% | ? | ?
CC(C)c1ccc(NC2CCCN(C(=O)c3cc(C(C)C)[nH]n3)C2)cc1 (centres undefined) | -21% | i | -18% | 4% | 15% | i
Cc1ccccc1-n1c2nc(=O)n(C)c(=O)c-2cc2ccccc21 | -2% | i | -3% | 18µM* | 21µM* | i
O=C(CNS(=O)(=O)c1ccccc1)N/N=C\c1ccc(Cl)cc1 | -6% | i | -7% | -3% | -3% | i
CC(=O)Nc1ccc(-n2cnnn2)cc1 | 3% | i | 20% | 2% | 18% | i
O=C1C(=O)c2ccc(-c3ccccc3)cc2-c2ccccc21 | 3.7µM* | 4.1µM* | 3.3µM* | 5.8µM* | ? | 3.7µM*
COCCn1ccc2c(OCC(=O)Nc3cc(OC)ccc3OC)cccc2c1=O | 0% | i | -2% | 10% | ? | ?
Cn1c(SCC(=O)NC2CC2)nnc1-c1ccccc1Cl | 3% | i | 4% | 6% | -14% | i
CC(C)N1CCc2c(sc(NC(=O)c3nc4ccccc4s3)c2C(N)=O)C1 | ? | i | -28% | ? | 23% | ?
